The panel holds about 83,000 compounds, 20% with a hit somewhere; the sample as a whole holds those more often.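 Cells were grown in 96-well plates and exposed to the test compound at a single concentration for 48 hours; results are reported as percent growth, with values below 10 considered active.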 A number with no mark means an inactive call. Calls of active or inactive are those of the source.

The values that follow come from PubChem BioAssay (NCI).

The test relates to HOP-62 NSCLC. Kind of test: NCI-60 one-dose screen, 48 h (100 = growth as untreated, 0 = no growth, -100 = all killed). The conditions noted are these: 10 µM unless noted. Here is the method:
Growth inhibition of the HOP-62 human Non-Small Cell Lung tumor cell line is measured as a screen for anti-cancer activity. Cells are grown in 96 well plates and exposed to the test compound for 48 hours. Compounds are tested at a single concentration, which is 10^-5 M for most compounds. The reported endpoint is percent growth (GI% or GIPRCNT), where numbers from 0 - 100% represent growth inhibition, and numbers from -100% - 0 represent cell death. For example, a value of 40 represents 60% growth inhibition. A value of 0 means no net growth occurred over the course of the experiment. A value of -40 indicates 40% of cells at the beginning of the experiment died by the end of the experiment. A value of -100 means all cells are dead at the end of the experiment.
NCI-60 Human Tumor Cell Lines Screen was performed using the standard one-dose NCI protocol, which is described in more detail at https://dtp.cancer.gov/discovery_development/nci-60/default.htm.
Compounds with GIPRCNT values below 10 were considered active. Activity score was based on GIPRCNT using the following formula: […]
Score is 0 for GIPRCNT values of 100 or above, 50 for GIPRCNT values of 0, and 100 for GIPRCNT values of -100.
Regarding `COc1cc(/C=C2\CN(S(=O)(=O)c3ccc(C)cc3)C/C(=C\c3cc(CN4CCCCC4)c(O)c(OC)c3)C2=O)cc(CN2CCCCC2)c1O`, the growth is -81.7% (active).

In the case of `CN(C)c1ccc(/C=C/C(=O)c2ccc(Nc3nc(Nc4ccc(F)cc4)nc(Nc4ccc(Cl)cc4)n3)cc2)cc1`, the growth was 78.3%.

Turning to `CC(=O)N/C(=C1/OC(C(O)C(O)C(O)CO)CN1C)[P+](c1ccccc1)(c1ccccc1)c1ccccc1` (stereo not given), the growth is 91.4%.

As to `Cc1cc2nc3c4ccccc4n(CCN(C)C)c3nc2cc1C`, the growth is 2.09% (active).

As for `CC(=O)c1cc(-c2ccccc2N)n(-c2ccc3c(c2)OCO3)c1C`, the growth is 30.6%.

On to `CCC(C)Nc1ccc(NC(C)CC)cc1` (stereo not given), for which the growth is 84.8%.

On to `O=C(c1ccc(F)c(Cl)c1)N1c2ccccc2Sc2ccccc21`, for which the growth is 76.6%.

Turning to `Cc1ccc(/C=C(\C#N)C(=O)Nc2ncc(Cc3cc(Cl)ccc3Cl)s2)o1`, the growth was 41.6%.

Regarding `O=C(CN1CCN(c2cc3c(cc2F)c(=O)c(C(=O)O)cn3C2CC2)CC1)N/N=C/c1ccncc1`, the growth is 92.2%.

`O=C1NC(=O)c2c1c1c3ccccc3[nH]c1c1oc3ccc(F)cc3c21`: the growth was 64.8%.

For the compound `COc1ccc(/C(C)=C(\c2ccc(OCCN3CCCCCC3)cc2)c2ccc(OC(=O)c3ccccc3)cc2)cc1`, the growth was 75.7%.

On to `O=C1/C(=C/c2ccc(C(F)(F)F)cc2)COc2ccc(O)c(O)c21`, for which the growth was -36.7% (active).

As for `Cc1ccc(N=Nc2c(N)nn(-c3ccccc3)c2N)cc1`, the growth was 64%.

Regarding `CCCNc1nc2ccccc2c2c(=O)c3cccc(Cl)c3sc12`, the growth was 88.3%.

As for `CSCCC(NC(=O)c1ccccc1)C(=O)N/N=C1\S/C(=C/c2ccc(Cl)cc2)C(=O)N1C` (stereo not given), the growth is 33.9%.

Turning to `Cn1cc(-c2csc(-c3cn(C(=O)OC(C)(C)C)c4ccccc34)n2)c2ccnc(Cl)c21`, the growth is 72.4%.

In the case of `O=C1/C(=C/c2ccccc2)CN(C(=O)c2cccnc2)C/C1=C\c1ccccc1`, the growth was 0.894% (active).

Turning to `CC(/C=C1\SC(=S)N(CC(=O)NC(Cc2c[nH]c3ccccc23)C(=O)O)C1=O)=C\c1ccccc1` (stereo not given), the growth was 96.3%.

With `O=P(O)(O)OCC1OC(n2cnc3c(NCc4ccccc4)ncnc32)C(O)C1O` (stereo not given), the growth was 29.9%.

With `CN1CCCc2cc(/C=C3/SC(=S)N(CCc4ccc(O)cc4)C3=O)ccc21`, the growth was 101%.

Consider `COc1cc(C2=NN(C(C)=O)C(c3ccc(N(C)C)cc3)C2)cc(OC)c1OC` (stereo not given), for which the growth is 83.9%.

On to `Cc1cc2oc(=O)cc(CP(=O)(O)O)c2cc1O`, for which the growth was 97.3%.

Take `O=C(O)c1cccc(N/C=C/C(=O)c2cc3cc(Br)ccc3oc2=O)c1`: the growth was 93.7%.

Turning to `Cc1nn(-c2ccccc2)c(N2CCCCC2)c1/C=N/NC(=O)Cn1c(=O)sc2ccccc21`, the growth was 77.3%.

For `CCN(CCO)CC(C)Nc1ccc([N+](=O)[O-])c2sc3ccccc3c(=O)c12` (stereo not given), the growth is 36.9%.

Take `O=C1NC(=C(Cl)Cl)/C(=N/S(=O)(=O)NCCc2c[nH]c3ccccc23)N1`: the growth was 56.9%.

Take `O[C@@H](c1cc(C(F)(F)F)nc2c(C(F)(F)F)cccc12)[C@H]1CCCCN1`: the growth is 56.1%.

Take `N#CC(C#N)N=Nc1ccc(Cl)cc1Cl`: the growth is 80.7%.

As to `CCOC(=O)c1c(C)nc2c(c1N)CC(=O)N2Cc1cc(OC)c(OC)c(OC)c1`, the growth was 32.5%.

For the compound `CCOc1ccc(/C=N\N=C\c2ccc(OCC)cc2)cc1`, the growth is 93%.

For the compound `CC/C(Cc1ccccc1)=C(\c1ccc(OCCN2CCCCCC2)cc1)c1ccc(OC(=O)NCc2ccccc2)cc1`, the growth was 82.8%.

Regarding `Cc1ccc2[nH]c(=O)c3c(c2c1)OC(N)=C(C#N)C31C(=O)c2cccc3cccc1c23` (stereo not given), the growth is 98.2%.

As to `CC1(C)CCC(S(=O)(=O)c2ccc3c(c2)/C(=N\O)c2cc(S(=O)(=O)N4CCN(c5ccc(F)cc5O)CC4)ccc2-3)CC1`, the growth was -88.1% (active).

For `C=CCn1c(SCC(=O)Nc2ccc(C(=O)/C=C/c3ccc(OC)cc3)cc2)nnc1-c1ccccc1`, the growth is 91.6%.

Regarding `CCOC(=O)/C=C/c1c(C)[nH]c(=O)[nH]c1=O`, the growth is 93.7%.

`O=C1NC(=Nc2ccc(O)cc2)S/C1=C\c1cccs1`: the growth was 46.7%.

On to `Cc1ccc(O)c(NC(=O)c2ccc(CNc3ccnc(C(F)(F)F)c3)cc2)c1`, for which the growth was 56%.

Take `O=C(N/N=C/c1ccc(O)cc1O)c1ccc(Nc2ccnc(C(F)(F)F)c2)cc1`: the growth was 31.1%.

`O=C(N/N=C/c1ccc(Cl)cc1Cl)c1ccc2nc(-c3ccc(Cl)cc3)[nH]c2c1`: the growth is 8.05% (active).

With `COc1cc(/C=C2\C(=O)N(c3c(Cl)cccc3Cl)c3ccccc32)cc(OC)c1OCCCCCCn1c2ccccc2c(=O)c2ccccc21`, the growth was 95.4%.
